Results filed as inconclusive are left out. Active and inactive are the calls of the source. Rule for the calls, unless noted: active = hit-call score of the fitted dose curve at least 0.9, where 1 is the maximum; inactive = score below 0.9.
Tests used:
[1] = read-out: sulfotransferase 2A1 (SULT2A1), SULT2A1 (gene 6822); assay: LTEA_HepaRG_SULT2A1: Life Technologies and Expression Analysis (LTEA) Assay for sulfotransferase 2A1 (SULT2A1) using HepaRG (AID 2283531); conditions: mRNA level, 48 h; actives raise or lower the signal
In short: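 Transcript levels of SULT2A1, quantified by qRT-PCR and normalized to three housekeeping genes, serve as the readout. Human HepaRG cultures receive test chemicals for 48 h at up to 100 uM in half-log steps, with 0.5% DMSO vehicle.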

[2] = read-out: Transforming Growth Factor (TGFA), TGFA (gene 7039); assay: LTEA_HepaRG_TGFA: Life Technologies and Expression Analysis (LTEA) Assay for Transforming Growth Factor (TGFA) using HepaRG (AID 2283532); conditions: mRNA level, 48 h; actives raise or lower the signal
In short: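 HepaRG (human liver line), 48 h exposure, 8 conc. half-log down from 100 uM, 0.5% DMSO vehicle, duplicates; serum-free induction medium. TGFA mRNA by TaqMan qRT-PCR, ACTB/GAPDH/POLR2A normalization; gain/loss fit vs DMSO.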

[3] = read-out: Transforming Growth Factor (TGFB1), TGFB1 (gene 7040); assay: LTEA_HepaRG_TGFB1: Life Technologies and Expression Analysis (LTEA) Assay for Transforming Growth Factor (TGFB1) Transporter using HepaRG (AID 2283533); conditions: mRNA level, 48 h; actives raise or lower the signal
In short: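 HepaRG, 48 h post-plating, switched to serum-free induction medium; chemicals 100 uM top, half-log, 8 pts, 0.5% DMSO, dup; 48 h exposure; RNA → Fluidigm TaqMan qRT-PCR; norm ACTB/GAPDH/POLR2A; bidirectional fit vs DMSO.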

TIMP1, TIMP1 (gene 7076) = assay: LTEA_HepaRG_TIMP1: Life Technologies and Expression Analysis (LTEA) Assay for TIMP1 using HepaRG (AID 2283534); conditions: mRNA level, 48 h; actives raise or lower the signal;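 note: TaqMan qRT-PCR signal normalized to ACTB GAPDH and POLR2A housekeeping genes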
In short: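 Readout is TIMP1 mRNA level measured by qRT-PCR and normalized to three housekeeping genes. Human HepaRG cells were treated for 48 h in duplicate at eight concentrations up to 100 uM (0.5% DMSO); gain or loss fitted against DMSO.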

[4] = read-out: Tumor necrosis factor receptor 1 (TNFRSF1A), TNFRSF1A (gene 7132); assay: LTEA_HepaRG_TNFRSF1A: Life Technologies and Expression Analysis (LTEA) Assay for Tumor necrosis factor receptor 1 (TNFRSF1A) using HepaRG (AID 2283535); conditions: mRNA level, 48 h; actives raise or lower the signal
In short: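 Read-out is TNFRSF1A transcript level by TaqMan qRT-PCR, normalized to three housekeeping genes, scored as gain or loss of signal versus 0.5% DMSO. Human HepaRG cells received test chemicals for 48 h at up to 100 uM (half-log series).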

[5] = read-out: Thyroid Hormone Responsive (THRSP), THRSP (gene 7069); assay: LTEA_HepaRG_THRSP: Life Technologies and Expression Analysis (LTEA) Assay for Thyroid Hormone Responsive (THRSP) using HepaRG (AID 2283536); conditions: mRNA level, 48 h; actives raise or lower the signal
In short: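 mRNA induction or loss relative to 0.5% DMSO vehicle was fitted bidirectionally across an eight-point curve whose highest exposure was 100 uM. Human HepaRG liver cells received chemicals in duplicate over 48 h before RNA extraction.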

[6] = read-out: Cellular tumor antigen p53 (Homo sapiens) (UniProt P04637); assay: LTEA_HepaRG_TP53: Life Technologies and Expression Analysis (LTEA) Assay for Tumor Protein P53 (TP53) using HepaRG (AID 2283537); conditions: mRNA level, 48 h; actives raise or lower the signal
In short: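 Differentiated HepaRG cells in serum-free induction medium exposed 48 h in duplicate to 8 half-log concentrations, top 100 uM, 0.5% DMSO. TP53 mRNA by TaqMan qRT-PCR (Fluidigm), normalized to ACTB, GAPDH, POLR2A; fitted bidirectionally versus DMSO.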

[7] = read-out: UDP glucuronosyltransferase (UGT1A1), UGT1A1 (gene 54658); assay: LTEA_HepaRG_UGT1A1: Life Technologies and Expression Analysis (LTEA) Assay for UDP glucuronosyltransferase (UGT1A1) using HepaRG (AID 2283538); conditions: mRNA level, 48 h; actives raise or lower the signal
In short: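 Differentiated human HepaRG cells in serum-free induction medium were exposed in duplicate for 48 h to eight half-log concentrations up to 100 uM in 0.5% DMSO. UGT1A1 mRNA was quantified by TaqMan qRT-PCR, normalized to ACTB, GAPDH and POLR2A, and fitted bidirectionally against DMSO.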

[8] = read-out: UDP glucuronosyltransferase (UGT1A6), UGT1A6 (gene 54578); assay: LTEA_HepaRG_UGT1A6: Life Technologies and Expression Analysis (LTEA) Assay for UDP glucuronosyltransferase (UGT1A6) using HepaRG (AID 2283539); conditions: mRNA level, 48 h; actives raise or lower the signal
In short: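 HepaRG, 48 h post-plating switch to serum-free induction medium; chemical 48 h, 100 uM top, half-log x8, duplicate, 0.5% DMSO. Phenobarbital 1mM induction control. UGT1A6 mRNA by TaqMan qRT-PCR; gain/loss fit vs DMSO.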

[9] = read-out: X-box binding protein 1 (XBP1), XBP1 (gene 7494); assay: LTEA_HepaRG_XBP1: Life Technologies and Expression Analysis (LTEA) Assay for X-box binding protein 1 (XBP1) using HepaRG (AID 2283540); conditions: mRNA level, 48 h; actives raise or lower the signal
In short: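 Transcript levels of XBP1, measured by qRT-PCR and normalised to three housekeeping genes, were fitted bidirectionally relative to 0.5% DMSO controls. Human HepaRG cells received eight-point half-log dilutions from 100 uM for 48 h.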

[10] = LTEA_HepaRG_LDH_cytotoxicity: Cytotoxicity Assessment in the Life Technologies and Expression Analysis (LTEA) Assay (AID 2283563; active = hit-call score of the fitted dose curve at least 0.9, where 1 is the maximum)
In short: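 Cells were thawed and plated for 48 h. Medium was then replaced with serum-free induction medium. Chemicals (8 half-log points, maximum 100 uM, 0.5% DMSO) were added in duplicate for 48 h, after which spent medium was assayed for LDH.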

[11] = Tanguay_ZF_120hpf_MORT_legacy: (Legacy) Oregon State University Tanguay Lab 120 Hour Post-fertilization zebrafish Assay for Mortality (AID 2283633; active = hit-call score of the fitted dose curve at least 0.9, where 1 is the maximum)
In short: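 5D WT zebrafish, chorion removed 4 hpf; 1 embryo/well from 6 hpf; static exposure to 120 hpf, 28C, dark, sealed. Final DMSO 0.64%. Readout: binary mortality, brightfield, 24 + 120 hpf; DMSO as negative control.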

[12] = Tanguay_ZF_120hpf_YSE_legacy: (Legacy) Oregon State University Tanguay Lab 120 Hour Post-fertilization zebrafish Assay for Yolk Sac Edema (AID 2283634; active = hit-call score of the fitted dose curve at least 0.9, where 1 is the maximum)
In short: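 Dechorionate (pronase, 4 hpf) → place one 6 hpf embryo per well → static compound exposure, sealed and foil-covered, 28C, to 120 hpf → record yolk sac edema as present or absent. Final DMSO 0.64%.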

[13] = Tanguay_ZF_120hpf_EYE_legacy: (Legacy) Oregon State University Tanguay Lab 120 Hour Post-fertilization zebrafish Assay for Eye Malformation (AID 2283636; active = hit-call score of the fitted dose curve at least 0.9, where 1 is the maximum)
In short: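 Read-out is binary presence or absence of eye malformation, scored by brightfield microscopy at 120 hpf. Single larvae were exposed from 6 hpf in embryo medium containing 0.64% DMSO, with DMSO as baseline.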

[14] = Tanguay_ZF_120hpf_SNOU_legacy: (Legacy) Oregon State University Tanguay Lab 120 Hour Post-fertilization zebrafish Assay for Snout Malformation (AID 2283637; active = hit-call score of the fitted dose curve at least 0.9, where 1 is the maximum)
In short: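 Snout malformation read as a yes/no call on brightfield images of 120 hpf larvae (Tropical 5D strain). Static exposure began at 6 hpf on dechorionated embryos in 0.64% DMSO, with gain of signal analysed versus DMSO controls.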

[15] = Tanguay_ZF_120hpf_JAW_legacy: (Legacy) Oregon State University Tanguay Lab 120 Hour Post-fertilization zebrafish Assay for Jaw Malformation (AID 2283638; active = hit-call score of the fitted dose curve at least 0.9, where 1 is the maximum)
In short: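 Steps: dechorionate 4 hpf embryos (pronase); plate 1/well at 6 hpf; add test chemical, 0.64% DMSO final; seal, cover, hold at 28C statically to 120 hpf; score jaw defect presence/absence microscopically. Dead embryos not scored.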

[16] = Tanguay_ZF_120hpf_OTIC_legacy: (Legacy) Oregon State University Tanguay Lab 120 Hour Post-fertilization zebrafish Assay for Otic Vesicle Malformation (AID 2283639; active = hit-call score of the fitted dose curve at least 0.9, where 1 is the maximum)
In short: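 Tropical 5D wild-type zebrafish embryos were exposed statically in sealed, foil-covered plates at 28C until 120 hpf, with 0.64% (vol/vol) DMSO final. Otic vesicle malformation was scored present/absent by brightfield microscopy, with DMSO as baseline.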

[17] = Tanguay_ZF_120hpf_PE_legacy: (Legacy) Oregon State University Tanguay Lab 120 Hour Post-fertilization zebrafish Assay for Pericardial Edema (AID 2283640; active = hit-call score of the fitted dose curve at least 0.9, where 1 is the maximum)
In short: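 Embryos from wild-type 5D adults were staged, then dosed in 0.64% DMSO. They were kept sealed in the dark at 28C until 120 hpf. Pericardial edema was then recorded as present or absent.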

[18] = Tanguay_ZF_120hpf_BRAI_legacy: (Legacy) Oregon State University Tanguay Lab 120 Hour Post-fertilization zebrafish Assay for Brain Malformation (AID 2283641; active = hit-call score of the fitted dose curve at least 0.9, where 1 is the maximum)
In short: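 Wild-type 5D larvae, static waterborne exposure to 120 hpf, 28C, 0.64% v/v DMSO. Brightfield scoring of brain defects, binary; dead embryos excluded. Positive ctrl 5uM trimethyltin chloride.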

[19] = Tanguay_ZF_120hpf_SOMI_legacy: (Legacy) Oregon State University Tanguay Lab 120 Hour Post-fertilization zebrafish Assay for Somite Malformation (AID 2283647; active = hit-call score of the fitted dose curve at least 0.9, where 1 is the maximum)
In short: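 Read-out: presence or absence of somite malformation in 120 hpf larvae, gain-of-signal relative to DMSO baseline. Embryos lacked chorion (pronase, 4 hpf) and were exposed statically from 6 hpf at 28C; dead larvae not scored.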

Measured: outcome

Chain of Cellular tumor antigen p53 (Homo sapiens) (P04637 whole entry, looked up): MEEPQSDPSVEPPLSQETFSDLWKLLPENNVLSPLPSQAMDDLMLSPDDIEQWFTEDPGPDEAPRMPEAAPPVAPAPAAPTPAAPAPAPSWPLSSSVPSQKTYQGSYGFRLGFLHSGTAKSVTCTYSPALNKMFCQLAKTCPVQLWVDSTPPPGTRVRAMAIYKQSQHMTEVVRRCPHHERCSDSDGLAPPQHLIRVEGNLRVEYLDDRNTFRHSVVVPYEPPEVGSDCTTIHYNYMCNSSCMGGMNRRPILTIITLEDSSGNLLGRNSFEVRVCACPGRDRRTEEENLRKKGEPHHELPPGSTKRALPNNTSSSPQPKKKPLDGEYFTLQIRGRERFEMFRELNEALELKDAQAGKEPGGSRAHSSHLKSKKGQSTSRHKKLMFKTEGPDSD

CCC(C)=NO
inactive: all assays above

Source: PubChem BioAssay (EPA / NIEHS)
